“And” between values parts separate entries of the source, which are not always exact repeats. Equal values may be shown once. Hit rate of the full screen: of about 5,500 compounds, about 2,000 (36%) were called active. Inconclusive results (about 18%) are left out. Cut-off read from the data, not from the text of the source: active = normalized growth mostly below about 0.91 (no sharp cut-off); inconclusive = no clear call, values can overlap the other calls; inactive = mostly above about 0.92. Some of the results follow.
Assay: chemical genetic growth profiling, strain panel (AID 1159580);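 note: tested at 20 µM; growth read once vehicle control cultures reached saturation at 30 °C; 1 = growth at the plate median or of vehicle wells; lower values mean less growth of the strain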
Conditions: S. cerevisiae deletion strains, growth OD

Measured: normalized growth

CC(C)(O)[C@@H]1[C@H]2OC(=O)[C@@H]1[C@]1(O)C[C@H]3O[C@]34C(=O)O[C@H]2[C@]14C
inactive: locus YAL013W, strain DEP1, active compounds read low 1 | locus YAL021C, strain ccr4, active compounds read low 1.01 | locus YAL026C, strain drs2, active compounds read low 1.01 | locus YAL030W, strain snc1, active compounds read low 1 | locus YBL061C, strain skt5, active compounds read low 1 | locus YBR009C, strain hhf1, active compounds read low 0.998 | locus YBR021W, strain FUR4, active compounds read low 1 | locus YBR023C, strain chs3, active compounds read low 1.01 | locus YBR171W, strain sec66, active compounds read low 0.99 | locus YBR229C, strain ROT2, active compounds read low 1 | locus YBR231C, strain swc5, active compounds read low 0.991 | locus YBR279W, strain paf1, active compounds read low 1.01 | locus YCL011C, strain gbp2, active compounds read low 1.01 | locus YCL016C, strain dcc1, active compounds read low 1.01 | locus YCL029C, strain bik1, active compounds read low 1.01 | locus YCL061C, strain MRC1, active compounds read low 1 | locus YCL069W, strain vba3, active compounds read low 1.01 | locus YCR088W, strain abp1, active compounds read low 1 | locus YDL005C, strain med2, active compounds read low 0.988 | locus YDL035C, strain GPR1, active compounds read low 1 | locus YDL040C, strain nat1, active compounds read low 1 | locus YDL074C, strain BRE1, active compounds read low 1.02 | locus YDL101C, strain DUN1, active compounds read low 1.01 | locus YDL134C, strain PPH21, active compounds read low 1 | locus YDL185W, strain tfp1, active compounds read low 1.01 | locus YDL192W, strain arf1, active compounds read low 1.02 | locus YDR001C, strain nth1, active compounds read low 1.01 | locus YDR069C, strain doa4, active compounds read low 1.01 | locus YDR101C, strain arx1, active compounds read low 1 | locus YDR137W, strain rgp1, active compounds read low 1 | locus YDR150W, strain NUM1, active compounds read low 1 | locus YDR159W, strain sac3, active compounds read low 0.993 | locus YDR162C, strain NBP2, active compounds read low 1.01 | locus YDR195W, strain ref2 0.988 | locus YDR297W, strain sur2, active compounds read low 0.993 | locus YDR318W, strain mcm21, active compounds read low 1.01 | locus YDR334W, strain swr1, active compounds read low 1.02 | locus YDR335W, strain msn5, active compounds read low 1 | locus YDR388W, active compounds read low 1.02 | locus YDR392W, strain spt3, active compounds read low 0.939 | locus YDR502C, strain sam2, active compounds read low 1.03 | locus YEL003W, strain gim4, active compounds read low 1 | locus YEL037C, strain rad23, active compounds read low 1.02 | locus YEL061C, strain CIN8 (second series), active compounds read low 1.01 | locus YEL061C, strain CIN8, active compounds read low 1 | locus YER015W, strain faa2, active compounds read low 1.01 | locus YER016W, strain bim1, active compounds read low 0.997 | locus YER110C, active compounds read low 1.02 | locus YER111C, strain swi4, active compounds read low 1 | locus YER155C, strain BEM2 (second series), active compounds read low 1.01 | locus YER155C, strain BEM2, active compounds read low 1 | locus YER167W, strain BCK2, active compounds read low 1 | locus YFR010W, strain ubp6, active compounds read low 1.01 | locus YGL078C, strain dbp3, active compounds read low 1.01 | locus YGL086W, strain mad1, active compounds read low 1.02 | locus YGL167C, strain pmr1, active compounds read low 1 | locus YGL173C, strain kem1, active compounds read low 1 | locus YGL227W, strain vid30, active compounds read low 0.993 | locus YGL240W, strain doc1, active compounds read low 1 | locus YGL248W, strain PDE1, active compounds read low 1.01 | locus YGL253W, strain hxk2, active compounds read low 1.01 | locus YGR078C, strain PAC10, active compounds read low 1 | locus YGR135W, strain pre9, active compounds read low 1 | locus YGR252W, strain gcn5, active compounds read low 0.994 | locus YHR013C, strain ard1, active compounds read low 0.988 | locus YHR027C, strain rpn1, active compounds read low 1.01 | locus YHR030C, strain SLT2, active compounds read low 1.01 and 1.03 | locus YHR079C, strain IRE1 (second series), active compounds read low 1.01 | locus YHR079C, strain IRE1, active compounds read low 1.03 | locus YHR094C, strain hxt1, active compounds read low 1.01 | locus YHR129C, strain ARP1, active compounds read low 1 | locus YHR142W, strain chs7, active compounds read low 1.01 | locus YHR200W, strain rpn10, active compounds read low 1.03 | locus YIL066C, strain RNR3, active compounds read low 1.01 | locus YIL073C, strain SPO22, active compounds read low 1.06 | locus YIL125W, strain kgd1, active compounds read low 1.01 | locus YIR030C, strain dcg1, active compounds read low 1.02 | locus YJL092W, strain hpr5, active compounds read low 1 | locus YJL095W, strain BCK1 (second series), active compounds read low 1 | locus YJL095W, strain BCK1, active compounds read low 0.997 and 1.04 | locus YJL115W, strain asf1, active compounds read low 1.01 | locus YJL129C, strain trk1, active compounds read low 1 | locus YJL134W, strain LCB3, active compounds read low 1.01 | locus YJL154C, strain vps35, active compounds read low 1.01 | locus YJL164C, strain tpk1, active compounds read low 0.999 | locus YJL166W, strain qcr8, active compounds read low 1 | locus YJL168C, strain set2, active compounds read low 1.01 | locus YJL187C, strain SWE1 (second series), active compounds read low 1.01 | locus YJL187C, strain SWE1, active compounds read low 1.01 | locus YJR043C, strain POL32, active compounds read low 1.01 | locus YJR066W, strain TOR1, active compounds read low 0.965 | locus YJR075W, strain HOC1, active compounds read low 1.01 | locus YKL009W, strain mrt4, active compounds read low 1.02 | locus YKL068W, active compounds read low 1 | locus YKL085W, strain MDH1 (second series), active compounds read low 1 | locus YKL085W, strain MDH1, active compounds read low 1 | locus YKL160W, strain elf1, active compounds read low 0.998 | locus YKL190W, strain CNB1, active compounds read low 1.01 | locus YKR001C, strain vps1, active compounds read low 1.05 | locus YKR026C, strain gcn3, active compounds read low 1.01 | locus YKR091W, strain srl3, active compounds read low 1 | locus YLL001W, strain dnm1, active compounds read low 0.996 | locus YLL026W, active compounds read low 0.999 | locus YLL041C, strain sdh2, active compounds read low 1.01 | locus YLR027C, strain aat2, active compounds read low 1.03 | locus YLR039C, strain RIC1, active compounds read low 0.995 | locus YLR058C, strain SHM2, active compounds read low 1 | locus YLR102C, strain apc9, active compounds read low 1.01 | locus YLR113W, strain HOG1, active compounds read low 0.982 | locus YLR221C, strain rsa3, active compounds read low 0.999 | locus YLR258W, strain gsy2, active compounds read low 0.997 | locus YLR262C, strain YPT6 (second series), active compounds read low 0.991 | locus YLR262C, strain YPT6, active compounds read low 1.02 | locus YLR268W, strain sec22, active compounds read low 1.02 | locus YLR320W, strain mms22, active compounds read low 1 | locus YLR330W, strain CHS5, active compounds read low 1.01 | locus YLR342W, strain FKS1 (second series), active compounds read low 1.02 | locus YLR342W, strain FKS1, active compounds read low 1.01 | locus YLR357W, strain rsc2, active compounds read low 1.02 | locus YLR370C, strain arc18, active compounds read low 1 | locus YLR371W, strain rom2, active compounds read low 1.02 | locus YLR384C, strain iki3, active compounds read low 0.994 | locus YLR418C, strain cdc73, active compounds read low 0.997 | locus YML016C, strain PPZ1, active compounds read low 1.01 | locus YML032C, strain rad52, active compounds read low 1.02 | locus YML120C, strain ndi1, active compounds read low 1.01 | locus YML124C, strain tub3, active compounds read low 1 | locus YMR058W, strain fet3, active compounds read low 1.01 | locus YMR078C, strain ctf18, active compounds read low 1.01 | locus YMR125W, strain sto1, active compounds read low 1.01 | locus YMR129W, active compounds read low 1 | locus YMR205C, strain PFK2, active compounds read low 0.988 | locus YMR223W, strain ubp8, active compounds read low 1.01 | locus YMR231W, strain pep5, active compounds read low 1 | locus YMR263W, strain SAP30, active compounds read low 1.01 | locus YMR307W, strain GAS1, active compounds read low 1.03 | locus YNL067W, strain RPL9B, active compounds read low 1 | locus YNL071W, strain lat1, active compounds read low 1.01 | locus YNL128W, strain TEP1, active compounds read low 1.03 | locus YNL153C, strain GIM3, active compounds read low 1 | locus YNL183C, strain NPR1, active compounds read low 0.987 | locus YNL209W, strain ssb2, active compounds read low 1.01 | locus YNL233W, strain BNI4, active compounds read low 0.996 | locus YNL248C, strain rpa49, active compounds read low 0.958 | locus YNL250W, strain rad50, active compounds read low 1 | locus YNL271C, strain bni1, active compounds read low 1.01 | locus YNL298W, strain CLA4, active compounds read low 1.02 | locus YNL307C, strain MCK1, active compounds read low 1.03 | locus YNL322C, strain KRE1 (second series), active compounds read low 0.998 | locus YNL322C, strain KRE1, active compounds read low 1 | locus YNR049C, strain mso1, active compounds read low 1.01 | locus YNR052C, strain pop2, active compounds read low 1.01 | locus YOL006C, strain TOP1, active compounds read low 1.02 | locus YOL012C, strain htz1 1.37 | locus YOL147C, strain pex11, active compounds read low 1.01 | locus YOR001W, strain rrp6, active compounds read low 1.02 | locus YOR061W, strain CKA2, active compounds read low 1.02 | locus YOR069W, strain VPS5, active compounds read low 1.01 | locus YOR070C, strain gyp1, active compounds read low 1.02 | locus YOR080W, strain dia2, active compounds read low 0.992 | locus YOR083W, strain WHI5, active compounds read low 0.988 | locus YOR106W, strain vam3, active compounds read low 1.01 | locus YOR136W, strain idh2, active compounds read low 1.01 | locus YOR144C, strain elg1, active compounds read low 1.02 | locus YOR184W, strain ser1, active compounds read low 1.02 | locus YOR231W, strain MKK1, active compounds read low 1.02 | locus YOR265W, strain rbl2, active compounds read low 1.01 | locus YOR270C, strain vph1, active compounds read low 1.02 | locus YOR290C, strain snf2, active compounds read low 0.982 | locus YOR316C, strain cot1, active compounds read low 1.01 | locus YPL051W, strain arl3, active compounds read low 1.04 | locus YPL055C, strain LGE1, active compounds read low 1.01 | locus YPL078C, strain atp4, active compounds read low 1.01 | locus YPL106C, strain sse1, active compounds read low 0.987 | locus YPL240C, strain hsp82, active compounds read low 0.997 | locus YPL241C, strain CIN2, active compounds read low 1.01 | locus YPL256C, strain CLN2, active compounds read low 1.02 | locus YPR119W, strain clb2, active compounds read low 1.01 | locus YPR141C, strain kar3, active compounds read low 1 | locus YPR163C, strain tif3, active compounds read low 1.03 | locus YPR167C, strain met16, active compounds read low 1.01 | strain wtn01, active compounds read low 1.03

Reference: PubChem BioAssay AID1159580 (chemical genetic matrix, 2015)
